Screening data: PubChem, several laboratories
C8 TRAIL sens: sensitizes caspase-8 expressing cells to TRAIL | 1% of 360,000 active | NB7+C8 cells + TRAIL, ATPlite viability luminescence | inhibition (viability loss, TRAIL sensitization), % at 10 µM;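 active means compounds causing at least 50% loss of cell viability in the single-dose screen, relative to plate controls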
aSyn 5UTR inh: 5' untranslated region of α-synuclein, MLPCN primary screen | 0.82% of 300,000 active | inhibition, % (tested at 7.5 µM) | alpha-synuclein 5'UTR reporter, inhibitor activity; in the data active means inhibition above about 60%;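 further: H4 neuroglioblastoma cells stably carrying SNCA 5'UTR luciferase fusion; 0% = DMSO wells and 100% = positive control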
TWEAK Fn14 block: inhibitors of TWEAK-Fn14 interaction signaling. TWEAK-stimulated Fn14 reporter cells, luciferase luminescence, 8 h. inhibition, % at 10 µM. 2% of 360,000 active. AID 1159606; in the data active means inhibition above about 50%
HIF-2a inh: inhibitors of HIF-2a | 786-0 RCC cells HIF-2a reporter, luciferase luminescence, overnight | inhibition, % at 18.8 µM | 0.72% of 360,000 active;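 active means inhibition of the luminescence signal of 40% or more relative to plate controls, in a single-dose primary screen at 18.75 µM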
TROY signal inh: TROY signaling inhibition; 0.98% of 360,000 active; AID 1347056; inhibition, % at 10 µM; Q293 LMP1-TROYcd NF-kB luciferase reporter, 4 h;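 active means compounds whose plate-normalised and pattern-corrected inhibition of the luciferase reporter signal at the single screening dose is 50% or more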
HSP90 refold inh: blocks HSP90-mediated luciferase refolding in reticulocyte lysate; Rabbit reticulocyte lysate, luciferase refolding luminescence, 3 h; inhibition, % at 5.6 µM; 0.91% of 290,000 active; AID 1789;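 active means inhibition above the screen-wide mean plus 3 SD, computed separately per campaign, cut at about 16% in these data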;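 further: 0% = DMSO wells and 100% = 60 µM geldanamycin wells; inhibitors lower the luminescence because luciferase stays unfolded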
An asterisk follows results filed as active. Hits are enriched below; roughly 3.9% of the tested compounds scored in any of these assays.

Results for Cc1nn(CCCC(=O)Nc2cc(Oc3ccccc3)cc([N+](=O)[O-])c2)c(C)c1[N+](=O)[O-] ?
C8 TRAIL sens: 12; aSyn 5UTR inh: 19; TWEAK Fn14 block: 16; HIF-2a inh: 16; TROY signal inh: 44; HSP90 refold inh: 0

How did COc1ccc(-c2cc(C(=O)N3CCN(c4ccccc4)CC3)no2)cc1 do in these assays?
C8 TRAIL sens: -8; aSyn 5UTR inh: -156; TWEAK Fn14 block: 50*; HIF-2a inh: -283; TROY signal inh: 38; HSP90 refold inh: -2

How did Cc1ccc(C(=O)Nc2ccc(Cl)cc2C)c(Cl)c1 do in these assays?
C8 TRAIL sens: 55*; aSyn 5UTR inh: -71; TWEAK Fn14 block: -11; HIF-2a inh: -311; TROY signal inh: -59; HSP90 refold inh: 2

Results for COc1ccc(-c2cc3c(nn2)-c2ccccc2C3=O)cc1 ?
C8 TRAIL sens: 87*; aSyn 5UTR inh: 98*; TWEAK Fn14 block: 92*; HIF-2a inh: 14; TROY signal inh: 59*; HSP90 refold inh: 0

What do the screens show for `COc1cc(/C=C/C(=O)c2ccc(F)cc2)cc(OC)c1OC`?
C8 TRAIL sens: -21; aSyn 5UTR inh: -15; TWEAK Fn14 block: 84*; HIF-2a inh: 39; TROY signal inh: 26; HSP90 refold inh: 0

What do the screens show for `OCC1OC(n2cnc3c(NCc4ccco4)ncnc32)C(O)C1O` (stereo not drawn)?
C8 TRAIL sens: 59*; TWEAK Fn14 block: 32; HIF-2a inh: -87; TROY signal inh: 15

What do the screens show for `Cc1ccc(C)c(NCCCCC(=O)O)c1`?
C8 TRAIL sens: -9; TWEAK Fn14 block: -7; HIF-2a inh: -5; TROY signal inh: 3

Results for CCCCn1nnc(NC(=O)c2sc3cc(Cl)ccc3c2Cl)n1 ?
C8 TRAIL sens: 24; aSyn 5UTR inh: -32; TWEAK Fn14 block: -6; HIF-2a inh: -29; TROY signal inh: -2; HSP90 refold inh: 0

How did Cc1ccc(/C=C2\SC(=S)N(CC(=O)Nc3cccnc3)C2=O)cc1 do in these assays?
C8 TRAIL sens: -3; aSyn 5UTR inh: 17; TWEAK Fn14 block: -24; HIF-2a inh: -9; TROY signal inh: -35; HSP90 refold inh: -6

Results for CC(C)N1CCCC(C)(C(=O)Nc2nc3ccccc3n2C)C1 (stereo not drawn) ?
C8 TRAIL sens: -4; TWEAK Fn14 block: -26; HIF-2a inh: 10; TROY signal inh: 0

What do the screens show for `Cc1ccc(NC(=O)c2c3c(nc4ccccc24)CCC3)cc1S(=O)(=O)N(C)C`?
C8 TRAIL sens: 2; aSyn 5UTR inh: 18; TWEAK Fn14 block: 71*; HIF-2a inh: 21; TROY signal inh: 48; HSP90 refold inh: -5

Results for CCC(=O)Nc1ccc(NC(=O)c2ccco2)cc1 ?
C8 TRAIL sens: 57*; aSyn 5UTR inh: -136; TWEAK Fn14 block: -4; HIF-2a inh: -203; TROY signal inh: -17; HSP90 refold inh: 0

Results for N#CC1C=Cc2c(ccc3ccccc23)N1C(=O)c1ccccc1 (stereo not drawn) ?
C8 TRAIL sens: 10; TWEAK Fn14 block: 54*; HIF-2a inh: 32; TROY signal inh: -12

What do the screens show for `C[N+](C)(C)CCNC(=O)c1ccccc1`?
C8 TRAIL sens: -18; TWEAK Fn14 block: 23; HIF-2a inh: 4; TROY signal inh: 3

What do the screens show for `Cc1cc(Nc2cccc(Cl)c2)nc(N2CCOCC2)n1`?
C8 TRAIL sens: 3; aSyn 5UTR inh: -36; TWEAK Fn14 block: 92*; HIF-2a inh: 20; TROY signal inh: 91*; HSP90 refold inh: -2

Results for c1ccc(-c2ccccn2)nc1 ?
C8 TRAIL sens: -15; aSyn 5UTR inh: -5; TWEAK Fn14 block: 5; HIF-2a inh: -1; TROY signal inh: 3; HSP90 refold inh: 6

What do the screens show for `CC(C)Oc1cc(F)ccc1-c1cc(C(=O)Nc2cccc(C(F)(F)F)c2)[nH]n1`?
C8 TRAIL sens: 4; TWEAK Fn14 block: 70*; HIF-2a inh: -18; TROY signal inh: 55*

What do the screens show for `O=C1c2ccccc2C(=O)c2cc(N3CCCCC3)ccc21`?
C8 TRAIL sens: 86*; TWEAK Fn14 block: 101*; HIF-2a inh: -10; TROY signal inh: 83*

How did N#CN=CN1CC=C(c2ccc(Cl)cc2)CC1 do in these assays?
C8 TRAIL sens: 7; TWEAK Fn14 block: -3; HIF-2a inh: -3; TROY signal inh: 1

How did Cc1ccc(-n2nc(C)c3cc(C(=O)O)sc32)cc1 do in these assays?
C8 TRAIL sens: 0; aSyn 5UTR inh: 15; TWEAK Fn14 block: 86*; HIF-2a inh: -12; HSP90 refold inh: -1

Results for Cc1cc(F)ccc1-c1cc(C(=O)NC(C)C)[nH]n1 ?
C8 TRAIL sens: 3; TWEAK Fn14 block: -9; HIF-2a inh: -209; TROY signal inh: -48

What do the screens show for `Cc1ccc(C(=O)/C=C/Nc2ccccc2C(N)=O)o1`?
C8 TRAIL sens: 37; aSyn 5UTR inh: -200; TWEAK Fn14 block: 6; HIF-2a inh: -288; TROY signal inh: -66; HSP90 refold inh: 1

Results for COCCNC(=O)C1(C)CCCN(Cc2cc(-c3ccccc3)nn2C)C1 (stereo not drawn) ?
C8 TRAIL sens: -11; TWEAK Fn14 block: -18; HIF-2a inh: -10; TROY signal inh: 2

What do the screens show for `CCc1ccccc1N1CC(C(=O)Nc2cc(S(=O)(=O)N3CCCC3)ccc2Cl)CC1=O` (stereo not drawn)?
C8 TRAIL sens: 4; TWEAK Fn14 block: -7; HIF-2a inh: 13; TROY signal inh: 5

What do the screens show for `NC(N)=N/N=C/c1ccc(Cl)c(Cl)c1`?
C8 TRAIL sens: 2; aSyn 5UTR inh: -42; TWEAK Fn14 block: 4; HIF-2a inh: 5; TROY signal inh: 2; HSP90 refold inh: -1

How did CCOC(=O)c1ccc(N=c2sc(C(=O)OC)cc(=O)n2-c2ccc(C(=O)OCC)cc2)cc1 do in these assays?
C8 TRAIL sens: 65*; aSyn 5UTR inh: -32; TWEAK Fn14 block: 54*; HIF-2a inh: 39; TROY signal inh: 20; HSP90 refold inh: 3

What do the screens show for `CCN(CC)C(=O)C1=C(C)N(Cc2ccccc2)C(=O)C(CC(=O)NC2CCCC2)C1` (stereo not drawn)?
C8 TRAIL sens: -9; TWEAK Fn14 block: 2; HIF-2a inh: 6; TROY signal inh: 1

How did COc1ccc(-c2c(C#N)c(N)nc3sc(C(=O)c4ccccc4)c(N)c23)cc1 do in these assays?
C8 TRAIL sens: -6; aSyn 5UTR inh: 36; TWEAK Fn14 block: 30; HIF-2a inh: 1; TROY signal inh: 25; HSP90 refold inh: -2
